This is a sample that favours compounds with a hit; in the whole collection about 8.7% have one here.
AMA1 RON2 block: qHTS for Inhibitors of AMA1-RON; Towards Development of Antimalarial Drug Lead: Primary Screen | Plasmodium falciparum AMA1 (3D7) - RON2 peptide interaction | AlphaScreen AMA1-biotinylated RON2 peptide binding | Potency, µM (top dose mostly 58.2 µM), inactives show top-dose activity change, negative = inhibition, most hits filed as inhibitors | hit rate 0.2% among 360,000;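 also: 0% = vehicle wells and -100% = peptide control; nearly all actives have a fitted effect of over 45% in size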
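AMA1 (3D7) with his tag at 25 nM final met compounds first, then biotinylated RON2 peptide at 25 nM; detection used donor plus acceptor beads, 10 µg/mL apiece, read by AlphaScreen after 30 min at room temperature.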
Vaccinia Venus: qHTS for Stage-Specific Inhibitors of Vaccinia Orthopoxvirus: Venus Reporter Primary qHTS | Vaccinia virus Venus reporter expression, fluorescence | Potency, µM (doses to about 36.5 µM), without a hit: top-dose activity change, negative = inhibition, hits mostly inhibitors | hit rate 0.46% among 330,000; calls by dose curve; tested in A549 cells; also: nearly all actives have a fitted effect of over 30% in size
VACV mCherry inh: qHTS for Stage-Specific Inhibitors of Vaccinia Orthopoxvirus: mCherry Reporter Primary qHTS; Potency, µM (top dose mostly 36.5 µM), inactives show at the highest dose activity change, negative = inhibition, hits mostly inhibitors; hit rate 0.63% among 310,000; Vaccinia virus mCherry reporter infection, fluorescence; calls by dose curve; tested in A549 cells; also: nearly all actives have a fitted effect of over 35% in size
Pf growth 96h: Primary qHTS for delayed death inhibitors of the malarial parasite plastid, 96 hour incubation; P. falciparum luciferase reporter growth, 96 h; hit rate 6.9% among 320,000; Potency, µM (series often up to 28.7 µM), for the others: at the highest dose activity change, negative = inhibition, most hits filed as inhibitors
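Cell-based qHTS: luciferase-tagged P. falciparum in erythrocytes (2% hematocrit, 0.05% parasitemia final) incubated with compounds for 96 hours, 37 C, 5% CO2; luciferase detection reagent then added and luminescence measured.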
Pf growth 48h: Primary qHTS for delayed death inhibitors of the malarial parasite plastid, 48 hour incubation; P. falciparum luciferase growth in erythrocytes, 48 h; Potency, µM (titrated, usually from 28.7 µM), for the others: at the highest dose activity change, negative = inhibition, most hits filed as inhibitors; hit rate 5.9% among 310,000; AID 504832, 2011
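Luciferase-expressing P. falciparum in infected erythrocytes (2% hematocrit, 0.1% parasitemia final) in RPMI 1640/0.5% Albumax were exposed to compound for 48 hours at 37 C, 5% CO2; growth read as luminescence.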
Numbers without * were called inactive; i = inactive; ? = inconclusive; . = not tested or not shown; [ ] = dose if it differs, or a comment. Unless noted, calls follow the shape of the dose curve; as a rule, active = well fitted curve in the direction sought with a large enough effect; inconclusive = small, poorly fitted or top-dose-only effect, or another doubt; inactive = no such curve, though single readings can be large; an effect the other way counts as inactive or inconclusive. Unless noted, % is scaled to controls: 0 for no effect and ±100 for the full control effect; potency is read from the fitted curve at half-maximal effect.

SMILES	AMA1 RON2 block	Vaccinia Venus	VACV mCherry inh	Pf growth 96h	Pf growth 48h
COc1ccc(OC)c(NC(=O)Cn2cnc3sc(C)c(S(=O)(=O)N4CCN(c5ccccc5OC)CC4)c3c2=O)c1	.	-7%	-7%	.	.
CCC(C(=O)NCCc1c[nH]c2ccc(C)cc12)c1ccccc1 (stereo not given)	-2%	-13%	?	15µM*	?
C#Cc1ccc(CN2CCCC(C(=O)Nc3ccccc3Oc3cccnc3)C2)cc1 (stereo not given)	-14%	.	.	-19%	10µM*
COc1ccc(CN(CC2CCCO2)S(=O)(=O)c2ccc(-n3cnnn3)c(OC)c2)cc1 (stereo not given)	2%	-8%	i	-1%	-14%
COc1ccc(OC)c(NS(=O)(=O)c2ccc(N3CCCCS3(=O)=O)cc2)c1	.	-16%	-7%	.	.
O=C(NCCCN1CCC(Cc2ccccc2)CC1)C1CCN(S(=O)(=O)N2CCOCC2)CC1	-18%	-8%	-9%[1.46 µM]	.	-1%
CC(C)(C)n1nnnc1C(c1cccnc1)N1CCN(c2cccc(C(F)(F)F)c2)CC1 (stereo not given)	-12%	-26%	.	-25%	3.7µM*
COc1ccc(-c2nc(NC(=O)c3ccccc3)sc2-c2ccc([N+](=O)[O-])cc2)cc1	-11%	-17%	-10%	?	-13%
Cc1ccccc1NC(=S)N(CCCN1CCC(C)CC1)Cc1ccco1	-3%	-8%	-9%	13µM*	-26%
CCCC(=O)Nc1ccc2c(c1)nc(CN1CCN(C(C)=O)CC1)n2C	-4%	-10%	.	57%	26%
COc1ccc(NC(=O)CSC2=NC(=O)CC(C)=N2)cc1	0%	-2%	-5%	12µM*	19%
N#Cc1cc2c(=O)n3ccccc3nc2n(-c2nnc(SCc3ccc(F)cc3)s2)c1=O	.	4%	-1%	.	.
CCCC[C@@H]1C[C@H]1[C@@H](NC(=O)c1cccs1)c1ccc(Cl)cc1	14%	-4%	i	9.3µM*	?
O=C(COc1ccc(Br)cc1CNCCCN1CCOCC1)Nc1ccccc1	-6%	-17%	i	2.9µM*	3.7µM*
CC(C)c1ccccc1NC(=O)Nc1nc(C(N)Cc2ccc(C(F)(F)F)cc2)cs1 (stereo not given)	88%	?	?	.	.
Cc1sc2ncnc(N3CCC(C(=O)Nc4ccc(C#N)c(Cl)c4)CC3)c2c1C	-6%	.	.	12µM*	?
CCC(Oc1ccccc1)C(=O)Nc1ccccc1OCc1cc(=O)n2ccccc2n1 (stereo not given)	.	-21%	-10%	.	.
CCC1(C2CCN(Cc3ccccc3Cl)CC2)NC(=O)N(CC2COc3ccccc3O2)C1=O (stereo not given)	.	-19%	-18%	.	.
CNS(=O)(=O)c1ccc(NC(=O)c2cc(-c3ccncc3)nc3ccc(Cl)cc23)cc1	-15%	-9%	i	44%	13µM*
CCCCOc1ccc(C(=O)Nc2cc(-c3cn4cccnc4n3)ccc2OC)cc1	.	-5%	-3%	.	.
COc1ccc(N2CCN(C(=O)CCCSc3nc4ccccc4[nH]3)CC2)cc1	-6%	-9%	-16%	9.3µM*	.
NC(=O)Cn1c(=O)n(Cc2ccco2)c(=O)c2c3c(sc21)CCCCC3	-29%	.	.	-17%	?
COc1ccccc1CN(C)CC(=O)Nc1ccccc1-c1ccccc1	4%	-27%	?	?	?
CCC(CC)C(=O)Nc1ccc(Sc2ccc([N+](=O)[O-])cc2)cc1	-6%	.	.	?	7.4µM*
CN(C(=O)COC(=O)CCC(=O)c1ccccc1)c1c(N)n(Cc2ccccc2)c(=O)[nH]c1=O	3%	-16%	-23%	32%	16%
COc1ccc(C(=O)NCC(c2ccc3c(c2)OCO3)N2CCN(c3ccc(F)cc3)CC2)cc1 (stereo not given)	.	-22%	-21%	.	.
COc1cccc(NC(=O)CNC(=O)Cn2c(C)cc3ccccc3c2=O)c1	.	3%	-2%	.	.
COc1cc(Cl)c(S(=O)(=O)N2CCN(c3c(C)cccc3C)CC2)cc1Cl	.	-2%	-3%	.	.
Cc1cccc(S(=O)(=O)c2c(N)n(/N=C/c3ccccc3)c3nc4ccccc4nc23)c1	2%	.	.	24%	.
